Reference: PubChem BioAssay
Activity calls are given as the source filed them.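 Rule for the calls, unless noted: active = inhibition above 20% together with a positive visual image hit; inconclusive = visual image hit but inhibition not above 20%; inactive = no visual image hit.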

Experiments:
[1] = inhibitors of TNFa-induced NFkB p65 translocation, primary screen, imaging, HUVEC, MLSMR starter and 10KST1 sets (AID 438); settings: HUVEC TNFa-induced p65 nuclear translocation; cell count: measured here: nuclei count (cytotoxicity indicator), at 2.08 µM; inhibition: at 2 µM, stronger effect = higher value, 0% TNFa-plus-vehicle, 100% no-TNFa wells;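 note: compound added about 3h40 before a 20 min TNFalpha stimulation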;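 for inhibition: signal is the nuclear over cytoplasmic p65 intensity ratio per well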
[2] = inhibitors of mutant huntingtin aggregation, primary screen, imaging, exon1htt(103Q)mCFP cells, high-content imaging (AID 483;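 active = visual image review flags a hit and inhibition of aggregation exceeds 20%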;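 note: compound exposure lasted 3 days before fixation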;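 for nuclei count: percent of the per-plate median nuclei count of sample wells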); settings: exon1htt(103Q)mCFP cell line, aggregate imaging, at 2 µM; inhibition of aggregation: stronger effect = higher value; nuclei count: measured here: cell count, toxicity
[3] = inhibitors of E-selectin induction by TNFa, primary screen, imaging, HUVEC, immunofluorescence, MLSMR starter and 10KST1 sets (AID 487;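 active = visually confirmed hit in the image check and inhibition above 20%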;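 for inhibition: signal is fraction of cell area covered by stained E-selectin grains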;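 for nuclei count: 100% = median nuclei count of all wells on the same plate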); settings: HUVEC TNFalpha-induced E-selectin immunofluorescence imaging, at 2 µM; inhibition: stronger effect = higher value; nuclei count: measured here: cell number, toxicity
[4] = molecular target: Voltage-gated potassium channel subunit beta-2 (Rattus norvegicus) (UniProt P62483); test: KvBeta enzyme negative modulators, primary screen, biochemical, NADPH fluorescence (AID 622;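 active = fluorescence slope higher than the sample average by over 3 SD, cut at about -0.22 in these data, passing the limit was not always enough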;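 note: slope of raw intensity against log time taken from 70 to 1610 s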); settings: recombinant KvBeta, 4-cyanobenzaldehyde reduction, at 10 µM, stronger effect = higher value
Voltage-gated potassium channel subunit beta-2 (Rattus norvegicus), sequence (P62483 whole entry, looked up): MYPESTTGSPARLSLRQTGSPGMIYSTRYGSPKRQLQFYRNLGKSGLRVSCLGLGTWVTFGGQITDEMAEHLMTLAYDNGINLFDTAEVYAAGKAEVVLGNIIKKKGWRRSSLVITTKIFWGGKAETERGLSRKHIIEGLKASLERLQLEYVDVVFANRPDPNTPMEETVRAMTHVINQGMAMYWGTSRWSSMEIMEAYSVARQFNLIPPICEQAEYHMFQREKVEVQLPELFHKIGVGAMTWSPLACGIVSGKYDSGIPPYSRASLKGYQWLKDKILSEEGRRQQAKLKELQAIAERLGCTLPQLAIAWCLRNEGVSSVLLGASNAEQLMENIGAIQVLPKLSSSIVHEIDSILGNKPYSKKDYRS

[5] = molecular target: Voltage-gated potassium channel subunit beta-2 (Rattus norvegicus) (UniProt P62483); test: KvBeta positive modulators, primary screen, biochemical, NADPH fluorescence (AID 623;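 active = NADPH fluorescence slope more negative than the mean of all samples by about 3 SD, 99.7% confidence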;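 note: fluorescence intensity change per second fitted from 20 to 320 s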); settings: Recombinant KvBeta, NADPH fluorescence decrease slope, 10 min; at 10 µM; stronger effect = lower value
[6] = molecular target: Alpha-2C adrenergic receptor (Homo sapiens) (UniProt P18825); test: modulators of alpha2C/GIRK thallium flux, primary screen, cell-based, HEK293 alpha2C/GIRK1/2 (AID 624;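 active = fluorescence slope after compound addition differing from the mean of all screened samples at 99.7% confidence, in either direction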;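 note: slope of fluorescence ratio to pre-addition baseline per second over 15 to 24 s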); settings: thallium flux BTC fluorescence, at 10 µM, actives lie on both sides
Alpha-2C adrenergic receptor (Homo sapiens), sequence (P18825 whole entry, looked up): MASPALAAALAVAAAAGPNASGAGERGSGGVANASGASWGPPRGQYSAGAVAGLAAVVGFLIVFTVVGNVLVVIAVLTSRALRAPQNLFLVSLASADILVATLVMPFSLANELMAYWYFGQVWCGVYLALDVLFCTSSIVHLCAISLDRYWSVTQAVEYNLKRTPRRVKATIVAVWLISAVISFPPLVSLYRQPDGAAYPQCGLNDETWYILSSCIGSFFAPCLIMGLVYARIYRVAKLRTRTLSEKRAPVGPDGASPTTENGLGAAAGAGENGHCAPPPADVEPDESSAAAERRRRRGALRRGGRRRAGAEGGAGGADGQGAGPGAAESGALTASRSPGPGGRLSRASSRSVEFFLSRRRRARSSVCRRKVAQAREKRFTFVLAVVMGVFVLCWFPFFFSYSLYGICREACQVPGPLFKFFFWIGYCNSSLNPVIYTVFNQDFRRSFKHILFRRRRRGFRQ

[7] = inhibitors of Sendai virus-induced IRF3 signaling, primary screen, TLR/RLR signaling modifier project, cell-based, Sendai virus stimulus, luciferase, 10K MLSCN set (AID 602276;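 active = inhibition at or above 50% at 10 µM; inactive = inhibition below 50%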;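 note: firefly luciferase from ISG56 promoter only with Renilla not read in this screen; 0% = Sendai virus plus DMSO and 100% = medium plus DMSO without virus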); settings: HEK293 RL24 IRF3 luciferase reporter, at 10 µM, stronger effect = higher value
[8] = inhibitors of poly I:C-induced TLR3 signaling, primary screen, cell-based, poly I:C stimulus, luciferase, 10K MLSCN set (AID 602277;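 active = inhibition of the reporter signal at or above 50%; inactive = inhibition below 50%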); settings: HEK293-TLR3 RL24 IRF3 luciferase reporter, at 10 µM, stronger effect = higher value

| SMILES | cell count [1] | inhibition [1] | inhibition of aggregation [2] | nuclei count [2] [%] | inhibition [3] | nuclei count [3] [%] | fluorescence slope [4] | NADPH fluorescence slope [5] | slope [6] | inhibition [7] | inhibition [8] |
| --- | --- | --- | --- | --- | --- | --- | --- | --- | --- | --- | --- |
| CCOC(=O)N1CCN(C(=O)c2csc3c2CCCCC3)CC1 | 775 | -27.2% (inactive) | 15.1% (inactive) | 121 | -86% (inactive) | 106 | -0.311 (inactive) | 1.7e-05 (inactive) | 0.00586 (inactive) | -2.32% (inactive) | 9.33% (inactive) |
| CN(C1CCS(=O)(=O)C1)S(=O)C12CC3CC(CC(C3)C1)C2 (stereo not drawn) | 150 | 23.1% (inactive) | -16% (inactive) | 98 | 1.8% (inactive) | 95.7 | -0.533 (inactive) | -3.6e-05 (inactive) | 0.00528 (inactive) | -4.43% (inactive) | 99.5% (active) |
| CC(=O)NCCc1nc2ccccc2[nH]1 | 736 | -4.3% (inactive) | -14% (inactive) | 114 | -6.5% (inactive) | 106 | -0.553 (inactive) | -2.7e-05 (inactive) | 0.00636 (inactive) | 12.7% (inactive) | 33.6% (inactive) |
| Cc1ccccc1N1OC2C(=O)N(c3ccc(F)cc3)C(=O)C2C1c1ccccn1 (stereo not drawn) | 680 | -3.5% (inactive) | -5.9% (inactive) | 96.3 | -36.7% (inactive) | 152 | -0.607 (inactive) | -1.4e-05 (inactive) | 0.00636 (inactive) | 10.4% (inactive) | 21.1% (inactive) |
| COc1ccc(-c2noc(-c3ccccc3C(=O)Nc3cccnc3)n2)cc1OC | 395 | -5.7% (inactive) | -13.9% (inactive) | 103 | -57.8% (inactive) | 115 | -0.458 (inactive) | -3.1e-05 (inactive) | 0.00579 (inactive) | 1.54% (inactive) | 0.376% (inactive) |
| CC(C)(Oc1ccc(Cl)cc1)C(=O)NC1CCSC1=O (stereo not drawn) | 620 | -7.5% (inactive) | -23.8% (inactive) | 112 | -63.4% (inactive) | 103 | -0.502 (inactive) | -2.8e-05 (inactive) | 0.00406 (inactive) | 10.9% (inactive) | 15.9% (inactive) |
| CN(c1ccccc1)S(=O)(=O)c1ccc(C(=O)OCC(=O)N2CCOCC2)cc1 | 420 | -5.7% (inactive) | 8.2% (inactive) | 92.9 | 0.3% (inactive) | 105 | -0.583 (inactive) | -6.4e-05 (inactive) | 0.00565 (inactive) | 11.4% (inactive) | 22% (inactive) |
| O=C(CCn1cccc1)N1CCc2ccccc21 | 281 | 6.5% (inactive) | -5.2% (inactive) | 108 | -12% (inactive) | 106 | -0.554 (inactive) | 2e-05 (inactive) | 0.00578 (inactive) | -13.2% (inactive) | -44.8% (inactive) |
